Abs 340nm = compounds absorbing at 340 nm; compound absorbance at 340 nm, fold over control; fold change at 10 µM; 65,000 tested, under 10 active; AID 708;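 active = at 10 µM dose, initial 340 nm absorbance at least 2 fold that of control wells; inactive = change under 2 fold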;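 also: initial absorbance extrapolated from kinetic A340 decline of NADH oxidation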
Autofluor 339 = intrinsic fluorescence of library compounds, ex339/em460 – biochemical, MLSMR library, data from DPM-DC assay, artefact control, profiling panel. compound autofluorescence, ex339/em460 nm, NADH buffer; active compounds read high; 1 = no-compound wells, NADH background. fluorescence fold increase at 10 µM. 5.5% of 65,000 active. AID 709;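 active = at 10 µM, mean starting fluorescence two-fold or more over control wells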;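 also: signal is the first read of a kinetic run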
MK inhibit = inhibitors of Streptococcus pneumoniae mevalonate kinase. purified MK, PK/LDH-coupled NADH absorbance 340 nm. inhibition, % at 10 µM. 0.48% of 65,000 active;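 active = ranked among the strongest by inhibition in the single 10 µM screen, a fixed top-ranked set picked for dose follow-up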
Spn PMK inh = inhibitors of Streptococcus pneumoniae phosphomevalonate kinase. purified PMK, PK/LDH-coupled NADH absorbance 340 nm. inhibition, % at 10 µM. 0.49% of 65,000 active. AID 539;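 active = top-ranked compounds by inhibition in the single 10 µM screen, taking a fixed number of the strongest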;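 also: 0% = full reaction with DMSO carrier and 100% = background rate without enzyme reaction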
NADH coupling = blocks coupling enzymes of NAD/NADH assays | coupled PK/LDH NADH assays, four targets | IC50, µM (top dose mostly 10 µM), without a hit: at the highest dose inhibition | 0.02% of 65,000 active;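 active = single-dose screening hits from any of four coupled enzyme assays that gave an IC50 when retested across doses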;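 also: the DPM-DC format reads NADH fluorescence rather than 340 nm absorbance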
DPM-DC inhibit = S. pneumoniae DPM-DC inhibition; purified DPM-DC, PK/LDH coupled NADH fluorescence; calls only at 10 µM; 0.49% of 65,000 active;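 active = the 320 compounds with the highest percent inhibition in the single-dose primary screen, excluding strongly autofluorescent ones, cut at about 32% in these data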;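 also: kinetic rate of NADH fluorescence loss reporting ADP formed by the decarboxylase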
Active calls of the source: *; i = inactive; x = no result given; + = active, no number. In the library only some 6.5% were active in any assay of this set; here they are far more common.

SMILES	Abs 340nm	Autofluor 339	MK inhibit	Spn PMK inh	NADH coupling	DPM-DC inhibit
Cc1c(C)c2cc(Cl)c(O)c(CN(C)C)c2oc1=O	1.14	2.31*	8.0	0.0	4.0%	x
CC(C)(C)OC(=O)N1CCCC1C(=O)NCCc1ccccc1 (configuration not stated)	1.04	1.19	9.0	3.0	4.0%	i
Cc1cc2n(n1)C(c1ccc3c(c1)OCO3)Nc1ccccc1-2 (configuration not stated)	1.02	2.28*	4.0	1.0	3.0%	i
COc1ccc2c(c1)c(C(O)CN1CCN(Cc3ccc4c(c3)OCO4)CC1)c(C)n2C (configuration not stated)	1.03	1.2	11.0	6.0	6.0%	i
O=C(CSc1c[nH]c2ccccc12)N1CCOCC1	0.98	1.06	0.0	19.0	6.0%	i
Fc1cccc(Nc2ncnc3c2cnn3-c2ccccc2)c1	1.02	1.53	6.0	6.0	3.0%	i
O=C(NCc1ccccc1)N(Cc1cc2cc3c(cc2[nH]c1=O)OCO3)CC1CCCO1 (configuration not stated)	1.15	3.66*	1.0	6.0	4.0%	x
CCCc1cc2c(=O)c(-c3ccccn3)c(C)oc2cc1O	1.13	2.1*	0.0	10.0	5.0%	x
CCCc1cc(=O)n2[nH]c(NCc3c(F)cccc3Cl)nc2n1	1.03	1.14	6.0	4.0	4.0%	i
CCOc1ccc2nc(NC(=O)C3CCN(c4cnccn4)CC3)sc2c1	1.04	2.61*	0.0	11.0	10.0%	i
COc1cccc(CNC(=O)c2ccccc2N)c1	1.03	3.9*	7.0	5.0	6.0%	x
CCCSc1nnc(NC(=O)c2sc3nc(-c4cccs4)ccc3c2N)s1	1.17	4.49*	0.0	5.0	3.0%	x
CC(=O)c1cc2c(cc1NC(=O)c1cc(C)nn1-c1ccccc1)OCO2	1.1	2.18*	3.0	3.0	3.0%	x
c1cnc2c(SCc3ccc(-c4nnco4)cc3)cccc2c1	1.03	3.33*	0.0	6.0	3.0%	x
Cc1ccc(-c2cc(C(=O)NC3=NCCS3)c3cc(Br)ccc3n2)o1	1.1	1.14	26.0	5.0	20.0%	i
COc1ccccc1CNC(=O)COc1ccccc1OC	1	1.1	6.0	3.0	4.0%	i
Cc1cc2c(cc1C)NC(CC(=O)NCc1ccccc1)C(=O)N2 (configuration not stated)	1.16	2.14*	0.0	0.0	0.0%	x
COc1ccc(-c2cc(C(F)(F)F)nc(S(=O)(=O)CCC(=O)N3CCOCC3)n2)cc1	1.32	2.78*	14.0	10.0	17.0%	i
COC(=O)c1ccc(C(=O)OC)c(NC(=O)CCC(=O)O)c1	1.05	2.14*	8.0	0.0	4.0%	x
COc1cccc(NS(=O)(=O)c2ccc3[nH]cc(C(=O)NCCN4CCOCC4)c(=O)c3c2)c1	1.08	1.4	7.0	16.0	8.0%	i
O=C(CN1CCN(C2CCCCC2)CC1)c1ccc2cc[nH]c2c1	1.15	2.1*	0.0	1.0	1.0%	x
O=C(c1ccco1)N1CCN(C(=O)c2cc(-c3ccncc3)nc3ccc(Br)cc23)CC1	1.07	1.05	4.0	5.0	4.0%	i
O=C(Nc1ccc2nsnc2c1)c1ccc2c(c1)OCO2	1.15	1.29	7.0	6.0	7.0%	i
O=S(=O)(Nc1cccc2ncccc12)c1cccs1	0.99	1.11	0.0	16.0	6.0%	+
CN(C)S(=O)(=O)c1cccc(C(=O)N2CCc3ccccc32)c1	1.02	1.09	5.0	3.0	3.0%	i
SMILES	Abs 340nm	Autofluor 339	MK inhibit	Spn PMK inh	NADH coupling	DPM-DC inhibit
CCOC(=O)c1ccc2[nH]c(C)c(CCC(C)=O)c(=O)c2c1	1.07	2.13*	8.0	2.0	5.0%	x
CCOC(=O)N1CCN(S(=O)(=O)c2ccc(F)cc2)CC1	1.03	1.16	9.0	12.0	7.0%	i
Cc1ccc(S(=O)(=O)c2cc3c(=O)n4ccccc4nc3n(CC3CCCO3)c2=N)cc1 (configuration not stated)	1.01	1.31	5.0	6.0	12.0%	i
COc1ccc2[nH]c3c(NCCN(C(C)C)C(C)C)ncnc3c2c1	1.1	3.73*	0.0	8.0	4.0%	x
Cc1c(NS(=O)(=O)c2ccc3c(c2)CCN3C(=O)C2CC2)c(=O)n(-c2ccccc2)n1C	1	1.15	6.0	1.0	2.0%	i
CCc1cc(=O)oc2cc(OC(C)C(=O)O)c(Cl)cc12 (configuration not stated)	1.13	2.88*	8.0	13.0	14.0%	i
O=c1c2[nH]c3cccc(Cl)c3c2ncn1CCN1CCCCC1	1.02	1.62	9.0	4.0	4.0%	i
Cc1ccc(Cn2c(=S)[nH]c3ccc(N4CCOCC4)cc3c2=O)o1	1.04	2.75*	7.0	14.0	13.0%	i
O=C(O)c1cc(-c2ccncc2)nc2ccc(S(=O)(=O)N3CCOCC3)cc12	1.07	1.08	0.0	8.0	3.0%	i
COCCCNC(=O)C1C2C=CC3(CN(Cc4ccc(C)cc4)C(=O)C13)O2 (configuration not stated)	1.01	0.85	0.0	25.0*	12.0%	i
CCCCc1cc2c(c(NC(C)=O)n1)c(=O)oc1ccccc12	1.02	1.57	4.0	10.0	4.0%	i
CNC(=O)c1cc2c(=O)n3cc(C)ccc3nc2n(C(C)C)c1=N	1.02	5.02*	7.0	7.0	7.0%	x
COc1ccc2c(c1)c(=O)oc1cc(OCC(=O)NC3CC3)ccc12	1.1	3.72*	7.0	4.0	6.0%	x
COc1ccc(-c2cn3cccnc3n2)cc1NC(=O)CC(C)C	1.07	5.22*	0.0	14.0	7.0%	x
COc1ccc(N2CCN(CCNS(=O)(=O)c3cccc4nsnc34)CC2)cc1	1.03	1.11	30.0	33.0*	10.0%	+
CN(C)c1cccc(C(=O)OCC(=O)NCC2CCCO2)c1 (configuration not stated)	1.07	1.17	8.0	0.0	3.0%	i
N#Cc1nc(-c2cccc3ccccc23)oc1N1CCCCC1	1.03	3.7*	6.0	13.0	10.0%	x
Cc1ccc2cc3cc(C(=O)NCCCN4CCc5ccccc5C4)oc3nc2c1	1.11	5.1*	0.0	2.0	1.0%	x
Cc1ccc(-c2nn(C)c(=O)c3ccccc23)cc1CNC(=O)c1ccco1	1.01	1.02	6.0	8.0	6.0%	i
CCn1nc(C(=O)N2CCN(Cc3ccc4c(c3)OCO4)CC2)c2ccccc2c1=O	0.99	0.95	8.0	20.0	12.0%	i
CCCCc1cc2c(c(NC(=O)CC)n1)c(=O)oc1ccccc12	1.07	2.25*	0.0	6.0	4.0%	i
CCc1c(C)c2cc(Cl)c(O)c(CN(C)C)c2oc1=O	1.21	3.68*	12.0	1.0	7.0%	x
CC(=O)N(CC(=O)O)c1ccccc1C(=O)O	1.01	1.14	9.0	0.0	3.0%	i
